Sampled rows, rich in hits. Any-hit rate of the full collection: about 10%.
GLS inh – glutaminase GLS (human) inhibition. O94925. GLS enzymatic activity, qHTS titration. Potency, µM (titrated, usually from 45.5 µM), actives largely listed as inhibitors. actives 0.21% (n = 410,000). AID 624170
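Glutamate formation by hKGA was monitored fluorometrically using coupled glutamate oxidase, HRP and Amplex Red. Substrate was added as 1 mM L-glutamine solution; incubation was 30 min at RT after an initial read.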
G9a inh – blocks human histone lysine methyltransferase G9a | Q96KQ7 | G9a H3K9 monomethylation, AlphaScreen, 2 h | Potency, µM (highest dose often 102 µM), hits mostly inhibitors | actives 8.8% (n = 350,000); note: nearly all actives have a fitted effect of over 75% in size
Target sequence (Q96KQ7 913-1193 limits assumed): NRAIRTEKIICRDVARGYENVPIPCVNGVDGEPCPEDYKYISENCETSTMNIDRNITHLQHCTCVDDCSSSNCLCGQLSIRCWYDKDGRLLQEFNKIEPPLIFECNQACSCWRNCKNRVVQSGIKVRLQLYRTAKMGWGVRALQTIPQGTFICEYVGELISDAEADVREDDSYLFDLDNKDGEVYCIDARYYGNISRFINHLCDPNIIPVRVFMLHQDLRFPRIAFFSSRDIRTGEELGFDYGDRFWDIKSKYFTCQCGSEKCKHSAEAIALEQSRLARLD
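Enzyme 20 nM + cpd, 15 min RT; add b-H3K9 pep 500 nM / SAM 20 uM; 2 h RT; anti-H3K9me1 Ab 0.5 ug/mL + SA donor / anti-rabbit acceptor beads 20 ug/mL each, 10 min; AlphaScreen read.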
BAZ2B inh – inhibitors of human BAZ2B bromodomain | Q9UIF8 | AlphaScreen BAZ2B-H3K14Ac peptide displacement | Potency, µM (series often up to 114 µM), usual class: inhibitors | actives 4.4% (n = 360,000); note: nearly all actives have a fitted effect of over 60% in size
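Inhibition is scored as reduced AlphaScreen emission. The BAZ2B/b-H3(5-23)K14Ac complex (50 nM each) in PBS pH 7.4, 0.01% Tween-20 meets compound (up to 110 uM) for 30 min at RT before bead addition.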
HP1b binding inh – HP1-beta chromodomain-methylated histone interaction inhibition. P83916. AlphaScreen HP1-beta / biotin-H3K9me3 peptide binding. Potency, µM (series often up to 114 µM), most hits filed as inhibitors. actives 0.56% (n = 390,000). AID 540317; note: nearly all actives have a fitted effect of over 70% in size
Target sequence (P83916 whole entry, looked up): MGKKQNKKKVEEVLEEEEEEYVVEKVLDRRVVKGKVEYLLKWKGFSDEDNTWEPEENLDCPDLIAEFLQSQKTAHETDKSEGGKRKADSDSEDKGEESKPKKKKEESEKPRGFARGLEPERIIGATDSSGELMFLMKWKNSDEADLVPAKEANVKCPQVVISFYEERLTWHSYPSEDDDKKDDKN
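AlphaScreen: HP1-beta (50 nM) preformed 30 min with biotin-H3(1-18)K9me3 peptide (50 nM) in PBS pH 7.4, 0.01% Tween-20. Compound added for 30 min at RT, then streptavidin donor/nickel chelate acceptor beads (10 ug/mL) for 30 min.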
JMJD2A Tudor inh – JMJD2A Tudor domain (human) inhibition | O75164 | AlphaScreen JMJD2A-Tudor / H3K4me3 peptide binding | Potency, µM (titrated, usually from 114 µM), most hits filed as inhibitors | actives 4.4% (n = 390,000) | AID 504339; note: nearly all actives have a fitted effect of over 50% in size
Large screens that a line does not name were inactive. Calls come from the whole dose curve; as a rule, active = well fitted curve in the direction sought with a large enough effect; inconclusive = small, poorly fitted or top-dose-only effect, or another doubt; inactive = no such curve, though single readings can be large; an effect the other way counts as inactive or inconclusive.

CCO/C(C)=N/n1c2nc3ccccc3nc2c2c(=O)n(C3CCCC3)c(C)nc21	G9a inh 56µM
Cc1ccc2oc(=O)cc(CN3CCN(Cc4ccccc4)CC3)c2c1	G9a inh 50.1µM
OC[C@@H]1CN(Cc2ccc(Cl)cc2)C[C@H](n2cnc3c(N4CCCC4)ncnc32)O1	none (no result: G9a inh, BAZ2B inh, HP1b binding inh, JMJD2A Tudor inh)
CCc1cc(CNC(=O)C2CCC(=O)N(Cc3ccccc3F)C2)on1 (stereo unspecified)	none (no result: G9a inh, BAZ2B inh, HP1b binding inh, JMJD2A Tudor inh)
CCN(CC(=O)Nc1ccc2c(c1)OCCO2)C(=O)c1ccc(C)c(S(=O)(=O)N2CCOCC2)c1	none
Cc1cccc(C(=O)Nc2sc3c(c2C(=O)NC(C)C)CCCC3)c1	none
Cc1nc(N2CCCC2)c2c(C(=O)N3CCN(c4cc(Cl)ccc4C)CC3)c(C)oc2n1	G9a inh inconclusive
COc1cc(C(=O)NC(C)c2ccc(-n3ccnc3)cc2)cc(OC)c1C (stereo unspecified)	G9a inh 3.5µM, BAZ2B inh 50µM, JMJD2A Tudor inh 79µM
O=C(O)c1cccc(NC(=S)N/N=C/c2cccc(O)c2)c1	none
COc1ccc(/C=N\NC(=O)c2ccc([N+](=O)[O-])cc2)cc1COc1c(F)c(F)cc(F)c1F	G9a inh 63.1µM
CCc1c(C(C)S(=O)(=O)c2ccc(C)cc2)[nH]c(=O)n1-c1ccc(C)cc1 (stereo unspecified)	G9a inh 8.9µM
CCc1c(C)sc(NC(=O)CN2CCN(C(=O)c3ccco3)CC2)c1C(=O)OC	G9a inh 79.4µM, BAZ2B inh inconclusive, JMJD2A Tudor inh inconclusive
COCCCNCCCOc1ccc(Cl)cc1Br	G9a inh inconclusive, BAZ2B inh inconclusive, HP1b binding inh inconclusive, JMJD2A Tudor inh 0.89µM (no result: GLS inh)
COCCCNc1nc(NCc2ccc(C)cc2)c2cnn(C)c2n1	none
Cc1cc2ccccn2c1C(=O)c1ccccc1Br	G9a inh inconclusive
CC1C=CCC2C(=O)N(c3ccc(Cl)cc3O)C(=O)C12 (stereo unspecified)	GLS inh inconclusive, HP1b binding inh inconclusive, JMJD2A Tudor inh 15.8µM
CC(=O)Nc1ccc(NC(=O)c2ccc(CN3CCc4ccccc4C3)cc2)cc1	none
CCN(CC)S(=O)(=O)c1cccc(-c2n[nH]c(=S)n2/N=C/c2ccc(OC(F)F)cc2)c1	G9a inh 1.78µM, BAZ2B inh inconclusive, HP1b binding inh inconclusive, JMJD2A Tudor inh inconclusive
O=C(Nc1ccccc1Cl)c1cc(C2CCCCN2C(=O)CCCc2ccccc2)on1 (stereo unspecified)	none (no result: G9a inh, BAZ2B inh, HP1b binding inh, JMJD2A Tudor inh)
N=c1n(CC(=O)c2ccc([N+](=O)[O-])cc2)c2ccccc2n1Cc1ccccc1	G9a inh 44.7µM, BAZ2B inh inconclusive
CCOC(=O)c1ccc(NC(=O)COc2coc(CN3CCc4ccccc43)cc2=O)cc1	BAZ2B inh inconclusive, JMJD2A Tudor inh inconclusive
COc1ccc2nc(C)c(C(=O)OCCN(C)C)cc2c1	G9a inh 50µM (no result: GLS inh, HP1b binding inh, JMJD2A Tudor inh)
O=c1oc2ccccc2c(O)c1/C=N/c1ccccn1	none
OC(c1ccc(CN2CCCCC2)cc1)c1ncc(-c2ccccc2)[nH]1 (stereo unspecified)	none (no result: G9a inh, BAZ2B inh, HP1b binding inh, JMJD2A Tudor inh)
O=C1C=C(c2ccc(CO)cc2)C[C@@H](c2ccc(F)cc2)C1	none (no result: G9a inh, BAZ2B inh, HP1b binding inh, JMJD2A Tudor inh)
COc1ccccc1N1CCN(CCOc2c(OC)cccc2OC)CC1	G9a inh 40µM
CCOC(=O)c1c(C)n(C)c2ccc(OC)c(NC(=O)CN3CCN(C(=O)c4ccco4)CC3)c12	G9a inh 31.6µM
N[C@@H](Cc1cc(I)c(Oc2ccc(O)cc2)c(I)c1)C(=O)O	none (no result: GLS inh, BAZ2B inh, HP1b binding inh, JMJD2A Tudor inh)
CC[C@]12C(=O)N(C)C[C@H]([C@@H]3C(=O)N(C)C(=O)[C@@H]31)N2C(=O)c1ccc(Cl)c(Cl)c1	none (no result: G9a inh, BAZ2B inh)
COc1ccc(OCCCC(=O)Nc2nc(C)c(C(C)=O)s2)cc1	JMJD2A Tudor inh inconclusive
Cc1ccc(C(=O)Nc2ncc(C)s2)s1	G9a inh inconclusive
O=C(CC(c1ccccc1)c1ccccc1)Nc1ncn[nH]1	BAZ2B inh 79µM
O=[N+]([O-])c1ccc(S(=O)(=O)Nc2ccc3c(c2)OCCO3)cc1	G9a inh 39.8µM, BAZ2B inh inconclusive, JMJD2A Tudor inh inconclusive
NC(CCc1ccccc1)c1csc(NC(=O)Nc2cccc(C(F)(F)F)c2)n1 (stereo unspecified)	none (no result: G9a inh, BAZ2B inh, HP1b binding inh, JMJD2A Tudor inh)
O=C(O)c1ccc2c3c(ncnc13)-c1ccccc1C2=O	G9a inh 1.4µM, JMJD2A Tudor inh inconclusive

Screening results from PubChem BioAssay.
